# According to PubChem BioAssay AID2284057 (EPA ToxCast):
# Active and inactive are the calls of the source. The calls were made as follows: active = hit-call score of the fitted dose curve at least 0.9, where 1 is the maximum; inactive = score below 0.9.
# Molecular target: CYP2B6, CYP2B6 (gene 1555) (UniProt P20813)
# Assay: ERF_FR_ADME_hCYP2B6: Eurofins (ERF) CYP450-related Enzyme Activity (ADME) LeadHunter Assay for CYP2B6
# Procedure: ERF_FR_ADME_hCYP2B6 is a biochemical, single-readout assay that uses extracted gene-proteins in a cell-free assay. Measurements were taken 0.5 hour after chemical dosing in a 96-well plate. See CYP2B6 inhibition (recombinant, EFC substrate).ERF_FR_ADME_hCYP2B6 is an assay component calculated from the ERF_FR_ADME_hCYP2B6 assay. It is designed to measure enzyme activity using a type of enzyme reporter as detected by fluorescence intensity of HFC with fluorimetry technology.Data from the assay component ERF_FR_ADME_hCYP2B6 was analyzed at the assay endpoint, ERF_FR_ADME_hCYP2B6, in the positive analysis fitting direction relative to acetonitrile as the negative control and baseline of activity. Using a type of enzyme reporter, loss-of-signal activity can be used to understand changes in enzymatic activity as they relate to gene CYP2B6. To generalize the intended target to other relatable targets, this assay endpoint is annotated to the cyp intended target family, where the subfamily is steroidogenesis-related.
# […] are incubated for 15 minutes at 37 C with Bupropion as substrate and Clopidogrel as control inhibitor. Test Sample Requirements: Minimum for 1) Screen: 25 ul of 10 mM stock -OR- 1 mg (pre-weighed) for 10 uM final testing. 2) Dose Response: 60 ul of 10 mM stock -OR- 1 mg (pre-weighed). uM.
# Chain of CYP2B6, CYP2B6 (gene 1555) (P20813 whole entry, looked up): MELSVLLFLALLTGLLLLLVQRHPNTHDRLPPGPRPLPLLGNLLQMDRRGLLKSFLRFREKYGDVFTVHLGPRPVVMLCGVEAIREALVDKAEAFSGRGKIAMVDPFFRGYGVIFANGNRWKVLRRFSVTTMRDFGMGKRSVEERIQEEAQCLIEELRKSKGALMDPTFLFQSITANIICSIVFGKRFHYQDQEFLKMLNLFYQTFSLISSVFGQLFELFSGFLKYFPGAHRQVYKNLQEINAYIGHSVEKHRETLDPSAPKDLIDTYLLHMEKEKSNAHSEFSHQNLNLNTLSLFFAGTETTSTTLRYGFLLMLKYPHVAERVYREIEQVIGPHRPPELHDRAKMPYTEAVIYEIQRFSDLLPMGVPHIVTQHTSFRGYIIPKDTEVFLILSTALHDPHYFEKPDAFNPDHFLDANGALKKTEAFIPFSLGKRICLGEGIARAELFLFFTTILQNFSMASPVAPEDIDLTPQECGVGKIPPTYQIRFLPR
row,SMILES,AC50
1,O=C(/C=C/c1ccc(O)cc1)CC(=O)/C=C/c1ccc(O)cc1,1.27 µM (active)
